CCHFV vOTU inh: CCHFV vOTU protease inhibitors, primary screen, biochemical, Pep-AMC substrate, fluorescence. Crimean-Congo hemorrhagic fever virus L polyprotein viral ovarian tumor (vOTU) protease …. hit rate 0.55% among 370,000. inhibition, % at 11.5 µM; in the data active means inhibition above about 30%; further: 0% = vehicle wells with enzyme and 100% = no enzyme wells
Anthrax LF prot: Bacillus anthracis LF protease inhibitors, primary screen, biochemical, multiplex microsphere, MLPCN library | Lethal factor (Bacillus anthracis), P15917 | multiplex microsphere protease cleavage assay | inhibition, % at 10 µM | hit rate 0.12% among 360,000 | AID 588501, 2011; further: plate controls were buffer without enzyme for full effect and enzyme alone for no effect
Target sequence (P15917 whole entry, looked up): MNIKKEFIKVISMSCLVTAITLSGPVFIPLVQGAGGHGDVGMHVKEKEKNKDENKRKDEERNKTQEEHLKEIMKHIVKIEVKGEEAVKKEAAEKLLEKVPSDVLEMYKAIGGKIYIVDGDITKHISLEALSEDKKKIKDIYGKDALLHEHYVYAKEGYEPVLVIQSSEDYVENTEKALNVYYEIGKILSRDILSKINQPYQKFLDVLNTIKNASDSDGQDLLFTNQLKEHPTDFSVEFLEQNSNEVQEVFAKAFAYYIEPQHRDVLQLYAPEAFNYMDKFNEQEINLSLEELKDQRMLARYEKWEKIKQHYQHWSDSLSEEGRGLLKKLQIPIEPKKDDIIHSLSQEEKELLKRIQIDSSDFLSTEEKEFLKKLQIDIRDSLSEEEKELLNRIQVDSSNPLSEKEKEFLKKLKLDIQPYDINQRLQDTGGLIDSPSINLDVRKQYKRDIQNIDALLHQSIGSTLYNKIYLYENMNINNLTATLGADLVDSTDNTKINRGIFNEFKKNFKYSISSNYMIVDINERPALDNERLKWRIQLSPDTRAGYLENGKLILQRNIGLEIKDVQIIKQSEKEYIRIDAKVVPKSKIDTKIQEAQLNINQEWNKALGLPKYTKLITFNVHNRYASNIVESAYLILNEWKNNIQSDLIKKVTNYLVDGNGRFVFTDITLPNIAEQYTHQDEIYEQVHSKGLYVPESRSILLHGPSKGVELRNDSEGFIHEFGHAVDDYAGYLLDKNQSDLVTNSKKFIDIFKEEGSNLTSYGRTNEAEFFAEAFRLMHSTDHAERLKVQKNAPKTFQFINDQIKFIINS
Autofluor counter: flagged as autofluorescent in microsphere protease counterscreen | compound autofluorescence counterscreen, microsphere flow cytometry; active compounds read high | fluorescence intensity (no concentration beside the values) | hit rate 3.1% among 360,000; in the data active means fluorescence intensity above about 16000; inconclusive means no clear call, values can overlap the other calls
3CLpro inhibitor: SARS-CoV 3CLpro protease inhibitors, primary screen, biochemical, quenched FRET | Replicase polyprotein 1ab (Severe acute respiratory syndrome coronavirus), P0C6X7 | recombinant SARS-CoV 3CLpro, quenched FRET peptide cleavage | inhibition, % at 6 µM | hit rate 0.14% among 290,000 | AID 1706, 2009; in the data active means inhibition above about 12%
BoNT-A LC inh2: BoNT/A light chain protease inhibitors, primary screen, biochemical, flow cytometry, MLPCN library; Botulinum neurotoxin type A light chain protease (Clostridium botulinum A str. ATCC 3502); multiplex microsphere protease substrate cleavage; inhibition, % at 10 µM; hit rate 0.17% among 360,000; further: plate controls were buffer without enzyme for full effect and enzyme alone for no effect
BoNT F protease: BoNT/F light chain protease inhibitors, primary screen, biochemical, flow cytometry, MLPCN library; hit rate 0.22% among 360,000; AID 588497, 2011; Botulinum neurotoxin type F light chain protease (Clostridium botulinum); Multiplex microsphere protease cleavage assay; inhibition, % at 10 µM; in the data active means inhibition above about 35%, passing the limit was not always enough; inconclusive means no clear call, values can overlap the other calls; further: plate controls were buffer without enzyme for full effect and enzyme alone for no effect
BoNT-A LC CP1: BoNT/A light chain protease inhibitors, confirmation, biochemical, flow cytometry, cherry pick 1 | shares compounds with BoNT F protease | hit rate 3% among 720 | multiplex microsphere protease assay | inhibition, % at 10 µM | AID 602139, 2011; in the data active means inhibition above about 32%
BoNTF LC inh 1: BoNT/F light chain protease inhibitors, confirmation, biochemical, flow cytometry, cherry pick 1; 720 tested, under 10 active; inhibition, % at 10 µM; shares compounds with BoNT F protease; multiplex microsphere protease cleavage assay; call rule not given here
Anthrax LF CP1: Bacillus anthracis LF protease inhibitors, confirmation, biochemical, multiplex microsphere, cherry pick 1 | 720 tested, under 10 active | shares compounds with BoNT F protease | multiplex microsphere protease cleavage assay | inhibition, % at 10 µM; call rule not given here
* = called active by the depositor; ? = inconclusive; . = no result shown. This is a sample that favours compounds with a hit; in the whole collection about 3.9% have one here. Unless noted, no stated cut-off is given here; in the data, active means inhibition above about 30%; inconclusive means no clear call, values can overlap the other calls; inactive means below that.

SMILES | CCHFV vOTU inh | Anthrax LF prot | Autofluor counter | 3CLpro inhibitor | BoNT-A LC inh2 | BoNT F protease | BoNT-A LC CP1 | BoNTF LC inh 1 | Anthrax LF CP1
CN(CC(=O)NCCc1ccc(S(N)(=O)=O)cc1)Cc1c(F)cccc1Cl | 3.0 | 4.8 | 3568 | -1.7 | -1.5 | 40.5* | 1.2 | -3.6 | -5.1
CCCCCNc1ncnc2c(C)[nH]nc12 | 5.7 | 7.0 | 5501 | . | 0.5 | 5.4 | . | . | .
Cc1cc(C(=O)Nc2cc(C(C)(C)C)on2)c(C)o1 | 0.0 | 100.0* | 5818 | -1.7 | -1.1 | ? | -0.5 | -1.0 | -2.3
CCCn1c(=O)c2c(nc3n2CCCN3Cc2ccccc2)n(C)c1=O | 1.1 | -10.1 | 2935 | 0.4 | 0.1 | 41.3* | -0.6 | -3.8 | -8.2
Cc1ccc([C@H]2C(C(=O)O)=CC[C@@H](c3cccs3)N2S(=O)(=O)c2ccc(C)cc2)cc1 | 15.3 | -5.0 | 2997 | . | -0.2 | -5.8 | . | . | .
CCC(C)[C@H](NC(=O)N1CCCCC1)C(=O)OC (stereo partly drawn) | -6.9 | 34.7* | 4756 | -0.8 | 3.3 | ? | -0.9 | 2.8 | -1.0
COc1cc(C(C)=O)ccc1COc1ccc(C(=O)O)cc1OC | 2.2 | -1.8 | 5259 | 4.1 | -1.7 | -1.1 | . | . | .
NS(=O)(=O)c1ccc(NCc2c(F)cccc2Cl)cc1 | -4.5 | -8.0 | 8836 | 2.2 | 38.3* | 45.7* | 0.7 | -0.3 | -2.6
CC1Cc2ccccc2N1C(=O)CSc1nnc2c(n1)[nH]c1ccccc12 (stereo not drawn) | -0.1 | 0.2 | 2464 | -0.3 | -0.2 | -6.7 | . | . | .
Cc1cccc(C)c1-n1nnnc1C1c2ccccc2C(=O)N1CCc1ccccc1F (stereo not drawn) | 10.7 | -6.0 | 4577 | . | -0.2 | -4.0 | . | . | .
Cc1ccc2c(n1)sc1c(-c3ccc(Br)cc3)c(C#N)c(N)nc12 | 0.3 | 29.5 | ? | 3.3 | 44.0* | 16.2 | 10.6 | 1.9 | 4.8
Cc1cc(C)c2c(=O)n(-c3ccccc3)[nH]c2n1 | 13.4 | -7.8 | 8630 | 2.8 | 0.6 | -1.9 | . | . | .
CCOC(=O)C1(C(=O)OCC)Cc2c([nH]c3ccccc23)[C@]2(N1)C(=O)N(C)c1ccc(Br)cc12 | 21.1 | . | . | . | . | . | . | . | .
CC1CCN(CCCCOc2ccccc2Br)CC1 | -9.7 | 0.5 | 3041 | -2.7 | 5.7 | 43.3* | -0.4 | -5.1 | -0.4
COc1ccc(-c2c(C#N)c(N)nc3sc(C(=O)c4ccccc4)c(N)c23)cc1 | -0.8 | 18.5 | 2561 | -1.8 | 44.4* | 7.4 | 7.5 | -3.0 | 5.2
Nc1cc(N)c2c(c1)C(=O)c1ccccc1-2 | -0.4 | -12.9 | 3392 | . | 0.1 | -7.5 | . | . | .
O=C(CCC(=O)N(CC(=O)NC1CCCCC1)Cc1cccs1)Nc1nccs1 | 5.7 | -12.2 | 3459 | 0.8 | -1.1 | 3.4 | . | . | .
CSc1nnc2c(n1)c(C)nn2-c1cccc(C)c1 | -3.8 | 52.9* | 6571 | 0.5 | 68.8* | 9.9 | 33.3* | 4.0 | 19.7
Cc1ccc(S(=O)(=O)NCc2ccccc2)cc1C(=O)N(C)CC(=O)Nc1c(Cl)cccc1Cl | -4.6 | -3.9 | 6603 | . | -6.8 | 3.0 | . | . | .
Cc1cc(C(=O)NN=Cc2ccccc2C(=O)O)n[nH]1 | 0.6 | . | . | . | . | . | . | . | .
O=C1CNC(=S)N1c1nc2ccccc2s1 | 9.8 | 32.2* | 3929 | 2.7 | 2.1 | ? | -0.3 | 2.3 | -0.5
CCC(C)(C)C1CCC2(CC1)NC(=O)N(CC(=O)N1CCN(S(=O)(=O)c3cc(C)ccc3C)CC1)C2=O (stereo not drawn) | -7.0 | -1.4 | 5776 | 6.9 | 2.4 | 6.7 | . | . | .
CCCCNCCOCCOc1ccc(C)cc1[N+](=O)[O-] | -2.7 | ? | ? | 2.9 | 22.0 | 45.5* | 1.5 | 1.1 | 1.3
